Screening data (PubChem BioAssay)
Only a selection was taken, and hits are over-represented in it overall.
LmPK inh: qHTS Assay for Inhibitors of Leishmania Mexicana Pyruvate Kinase (LmPK) | Potency, µM (series often up to 57.5 µM), without a hit: at the top dose activity change, negative = inhibition, most hits filed as inhibitors | Q27686 | purified LmPK, Kinase-Glo ATP luminescence, 1 h | 290,000 tested, 0.37% active; also: potency is read from the fitted curve at half-maximal effect; % is scaled to controls: 0 for no effect and ±100 for the full control effect
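qHTS format; LmPK 0.1 nM; substrates PEP 0.5 mM and ADP 0.1 mM. One-hour room-temperature incubation, then coupled luciferase luminescence; 0.5 nM enzyme wells mark activation.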
FBPA Giardia inh: qHTS Assay for Inhibitors of Fructose-1,6-bisphosphate Aldolase from Giardia Lamblia | A8B2U2 | Potency, µM (series often up to 59.6 µM), for inactives: at the highest dose activity, negative = inhibition, actives largely listed as inhibitors | 290,000 tested, 0.71% active | purified Giardia FBPA; also: potency is read from the fitted curve at half-maximal effect; % is scaled to controls: 0 for no effect and ±100 for the full control effect; nearly all actives have a fitted effect of over 55% in size
Target sequence (A8B2U2 whole entry, looked up): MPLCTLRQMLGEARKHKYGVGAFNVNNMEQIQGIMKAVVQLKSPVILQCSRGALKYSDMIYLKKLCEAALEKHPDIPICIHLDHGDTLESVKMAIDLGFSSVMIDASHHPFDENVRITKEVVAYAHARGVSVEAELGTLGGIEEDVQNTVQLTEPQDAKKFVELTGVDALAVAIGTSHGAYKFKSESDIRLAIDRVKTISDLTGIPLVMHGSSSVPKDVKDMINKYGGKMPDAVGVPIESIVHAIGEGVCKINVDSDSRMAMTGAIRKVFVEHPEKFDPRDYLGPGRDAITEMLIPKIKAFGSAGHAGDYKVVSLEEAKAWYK
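Giardia FBPA (40 nM reagent) was preincubated 10 min at RT with compound (up to 57.5 uM final), then substrate plus GAPDH/TPI/NAD/arsenate coupling system with diaphorase/resazurin was added; resorufin fluorescence (525/598 nm) was read after 20 min.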
Shiga toxin inh: A qHTS for Small Molecule Inhibitors of Shiga Toxin. Vero cells, Shiga toxin protein synthesis inhibition reporter. inhibition, % at 38.7 µM. 290,000 tested, 9.2% active; in the data active = inhibition mostly above about 28%, no sharp cut-off; inactive = mostly below about 43%; also: 0% is about no effect
RE007 growth inh: qHTS Assay for Inhibitors of the HIV-1 protein Vpr | S. pombe RE007 Vpr strain, BacTiter-Glo ATP luminescence, 24 h | Potency, µM (top dose mostly 92.2 µM), for the others: at the highest dose activity change, negative = less growth, usual class: inhibitors | 360,000 tested, 0.21% active | AID 651644, 2012; active = well fitted falling curve with a large enough effect; inconclusive = small, poorly fitted or top-dose-only effect; inactive = no such curve, though single readings can be large or run the other way; also: potency is read from the fitted curve at half-maximal effect; % is scaled to controls: 0 for no effect and ±100 for the full control effect; nearly all actives have a fitted effect of over 50% in size
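Fission yeast strain RE007, carrying one chromosomally integrated HIV-1 vpr copy, was seeded at OD 0.01 in PMG+AL medium with 23 nL pinned compound. After 24 h at 30 °C and 99% humidity, viability was read by BacTiter-Glo luminescence.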
Tb PYK inh: qHTS of Trypanosoma Brucei Inhibitors; TbPYK enzyme, Kinase-Glo Plus ATP luminescence, 45 min; 410,000 tested, 0.12% active; Potency, µM (series often up to 76.8 µM), for inactives: top-dose activity, negative = inhibition, hits mostly inhibitors; AID 624173, 2012; also: potency is read from the fitted curve at half-maximal effect; % is scaled to controls: 0 for no effect and ±100 for the full control effect; nearly all actives have a fitted effect of over 50% in size
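In this concentration-response screen, enzyme-free wells defined baseline while DMSO plates tracked drift. Each reaction combined TbPYK, substrate, compound and 130 uM ADP for 45 min at room temperature. Kinase-Glo Plus luminescence gave the signal.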
CHX counter: Cycloheximide Counterscreen for Small Molecule Inhibitors of Shiga Toxin; cell reporter, cycloheximide protein synthesis inhibition counterscreen; max response, %; 300,000 tested, 12% active; AID 2314, 2010; in the data active = max response mostly above about 13%, no sharp cut-off; inactive = mostly below about 14%; also: read at 38.3 µM for the half of the compounds with a filed dose; 0% is about no effect
Numbers without * were called inactive; i = inactive; u = inconclusive; x = no result shown; + = active, no number; [ ] = remark or other dose. Unless noted, calls follow the shape of the dose curve; as a rule, active = well fitted curve in the direction sought with a large enough effect; inconclusive = small, poorly fitted or top-dose-only effect, or another doubt; inactive = no such curve, though single readings can be large; an effect the other way counts as inactive or inconclusive.

SMILES | LmPK inh | FBPA Giardia inh | Shiga toxin inh | RE007 growth inh | Tb PYK inh | CHX counter
O=[N+]([O-])c1ccc2c(c1)nc1n2CCN(C2CCCCC2)C1 | 0% | -3% | 49* | 3% | -27% | 37*
O=C(CC(C(=O)O)c1ccc(Cl)cc1)c1ccccc1 (configuration not stated) | -7% | 12% | -15 | -4% | -11% | 5
CC(=O)c1cc(C(=O)c2ccccc2)sc1Nc1ccccc1 | 3% | 6% | 61* | 4% | -5% | 48*
COc1cccc(-c2csc(NC(C)=O)n2)c1 | 0% | 4% | 87* | -17% | -14% | 47*
CC(C)CC(=O)Nc1nc2ccc(S(C)(=O)=O)cc2s1 | -1% | 4% | 67* | 6% | -14% | 17*
COc1ccc(/C=N/NC(=O)c2ccc(COc3cccc4cccnc34)cc2)cc1OC | 1% | 1% | 27 | 67% | 4% | -1
O=C(OCc1c(F)cccc1Cl)c1cccnc1Cl | -4% | 10% | 6 | 4% | -2% | -3
CCCCc1nc2c(c3c1C[C@H](C)OC3)CN(S(=O)(=O)c1ccccc1C(=O)OC)CC2 | 0%[11.5 µM] | 4%[12.9 µM] | x | x | x | x
Cn1c(=O)n(C)c2cc(/C=C(/C#N)C(=O)NCc3ccco3)ccc21 | 0% | -12% | -9 | 3% | 4% | 1
O=C(CCS(=O)(=O)c1cccs1)Nc1ccc(C(=O)Nc2ccccc2F)cc1 | x | x | x | x | 0% | x
CC1(C)NC(=O)N(CCCCOc2ccc(Br)cc2Cl)C1=O | 8% | 0% | 13 | 8% | -11% | 4
COC(=O)c1ccc(-c2nc3ccccc3o2)cc1 | -13% | 0% | 24 | x | x | 13*
Cc1ccc(NC(=S)NC(=O)c2cncc(Br)c2)c(C)c1 | x | x | x | -2% | 4% | x
O=C(NCCc1ccccc1)c1cccc(Br)n1 | x | 0%[89.2 µM] | + | x | x | 78*
O=C(CO)NCCCOc1cccc(CN2CCCCC2)c1 | x | x | x | x | -7% | x
CSCc1ccc(C(=O)Nc2ccc(C(N)=O)cc2)cc1 | u | 5% | 50* | -1% | -3% | 28*
Cc1cc(NC(=O)c2cc(C)on2)no1 | 1% | 4% | 37 | -7% | -2% | 8.4*
Cc1cc(C)cc(Cn2ncc(Cl)c(Cl)c2=O)c1 | 1% | -6% | 35 | -27% | -1% | 36*
CC(=O)NNc1nc(-c2ccccc2)cs1 | 0% | -20% | -6 | 9% | -15% | 1
CCCCc1cc(=O)oc2cc(C)c3c(C)coc3c12 | x | x | x | x | 6% | x
CCc1ccccc1N1CC(c2nc3ccccc3n2CC(C)C)CC1=O (configuration not stated) | x | x | x | x | -1% | x
Cc1cc(C)n(-c2nc(NCC(C)O)c3c4c(sc3n2)COC(C)(C)C4)n1 (configuration not stated) | 4% | -1% | -5 | 9% | -5% | -3
CC1(C(=O)OCC(=O)c2c[nH]c3ccccc23)CC1(Cl)Cl (configuration not stated) | -6% | 1% | 85* | 2% | 1% | 53*
Cc1cccc(N2CCN(C(=O)CCn3c(=O)c4cccn4c4cccnc43)CC2)c1C | x | x | x | x | 0% | x
COC(=O)CC1C(C)(C)C(O)C2CC3=C4C=C(OC)OC(c5ccoc5)[C@]4(C)CCC3[C@@]1(C)C2=O (some centres not stated) | x | -1% | x | x | x | x
SMILES | LmPK inh | FBPA Giardia inh | Shiga toxin inh | RE007 growth inh | Tb PYK inh | CHX counter
COc1ccc(CC(=O)NC2CC(=O)N(c3cccc(F)c3)C2)cc1 (configuration not stated) | x | x | x | x | 3% | x
COC(=O)N/N=C\c1cccc(OC(=O)c2cccs2)c1 | -6% | 5% | 19 | -10% | 0% | 10
COc1ccccc1-c1csc(Cc2nnc3n2CCCCC3)n1 | 2% | 4% | 153* | 4% | 1% | 46*
C=CCn1c(SCC(=O)NCCOC)nnc1-c1cc2c(s1)CCC(CC)C2 (configuration not stated) | -2% | -2% | -70 | -1% | -5% | 15*
COc1ccccc1NC1=C(NC(C)=O)C(=O)c2ccccc2C1=O | -24% | 11µM* | 27 | -29% | u | 7
Cc1ccc(-c2nc(NC(=O)CSc3nnc(C)s3)ns2)cc1 | -2% | -4% | 77* | 8% | -2% | 23*
